In all, about 18,000 sequences were measured (“log2 normalized intensity”: median about 0.36, highest 2% from about 7.3 on). The entries come from a sample that favours the highest values as a whole.
These sequences were tested against T1, HNF4alpha8 (COS-7 nuclear extract) (Homo sapiens, UniProt P41235-5 1-452) (assay: protein-binding microarray; COS-7 nuclear extract on double-stranded Agilent 4x180k PBM; binding buffer, salt, pH and temperature not given in the material; high values mean tight binding). Details: chain copies: 2; label: 3' end of strand 1 on the slide; dsDNA, one strand shown.
T1 sequence: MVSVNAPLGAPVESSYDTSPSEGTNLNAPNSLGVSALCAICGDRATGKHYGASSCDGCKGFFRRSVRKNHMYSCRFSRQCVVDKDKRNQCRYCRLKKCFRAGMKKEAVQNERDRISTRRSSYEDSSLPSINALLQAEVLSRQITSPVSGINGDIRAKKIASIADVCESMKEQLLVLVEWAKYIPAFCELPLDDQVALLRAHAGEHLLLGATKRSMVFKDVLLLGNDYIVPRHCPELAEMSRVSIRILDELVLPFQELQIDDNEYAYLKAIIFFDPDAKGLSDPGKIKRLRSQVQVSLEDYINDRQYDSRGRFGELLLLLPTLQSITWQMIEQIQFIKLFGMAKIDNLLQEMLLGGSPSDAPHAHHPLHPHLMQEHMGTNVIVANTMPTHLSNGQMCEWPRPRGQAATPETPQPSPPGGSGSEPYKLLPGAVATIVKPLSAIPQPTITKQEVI
Outline: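 Double-stranded oligonucleotides of ~60 nt, representing ~44,000 test sequences in quadruplicate, made up a custom Agilent SurePrint G3 4x180k array. Nuclear extracts from COS-7 cells transiently transfected by CaPO4 with a human HNF4α isoform expression vector were applied, and bound HNF4α was imaged at 2-µm resolution on an Agilent G2565CA scanner. Binding signal refers to the background-corrected, normalized gProcessedSignal output of Agilent software.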

Sequence | binding signal [log2 normalized intensity]
AGGGGTTACTAGTGAGTTGGACTTTGGACCGCCTAGGGAGATTAGAGTATCGGTCGA | 11.6
ATGGAAGGACCTTGGACTGAAGACTGGAACGCCTAGGGAGATTAGAGTATCGGTCGA | 3.17
CTGTCACACTTGCCCTTTGCCCTCACTGGTGCCTAGGGAGATTAGAGTATCGGTCGA | 7.78
GGGTCAGTTTATCTAAGATTCCCCCTACCCGCCTAGGGAGATTAGAGTATCGGTCGA | 4
CCAACACAGAAGCCTTTTGTTCTTTGTGTGGCCTAGGGAGATTAGAGTATCGGTCGA | 1.47
ATCCTTCTTGACCAGGCAAGCTTGACCTTTGCCTAGGGAGATTAGAGTATCGGTCGA | 7.77
CTTCACCTCCCCTAGACTTACTATTATGCCGCCTAGGGAGATTAGAGTATCGGTCGA | 1.86
TAGGGCCTTGCTATGGAGTGGACTTTGGCTGCCTAGGGAGATTAGAGTATCGGTCGA | 7.22
GTCACTGCTCAAAAACACTCAGTTAATTATGCCTAGGGAGATTAGAGTATCGGTCGA | -0.0424
AATCGACCTTTAGCACCGTAAGAGAGTATTGCCTAGGGAGATTAGAGTATCGGTCGA | 4.63
GCCACATCCTGTCTCCTTTAACCTTCATTCGCCTAGGGAGATTAGAGTATCGGTCGA | 1.97
GATGAGTGACCTTTGACCTCAGAGAGCCGGGCCTAGGGAGATTAGAGTATCGGTCGA | 9.88
CTGCTGGTTTTTGTCAAAGATAGTTGTAGTGCCTAGGGAGATTAGAGTATCGGTCGA | 1.62
AGAATCATCTTTGAGCTGGATGACCTTTGTGCCTAGGGAGATTAGAGTATCGGTCGA | 8.24
TTACCATATTTACTTATGGTTTGACCCTGCGCCTAGGGAGATTAGAGTATCGGTCGA | 5.23
TTCCTTATCTGGAATTCCTCCTCCTGTTTGGCCTAGGGAGATTAGAGTATCGGTCGA | 0.85
TCACCTACTGACCTTTCTCCCTTTTCACAGGCCTAGGGAGATTAGAGTATCGGTCGA | 3.5
AAAGTTCTGCTGAGTATCCAAAGGTCAGTGGCCTAGGGAGATTAGAGTATCGGTCGA | 6.24
CAGCATCTTCACCGTAAAGCCACCCCTTTCGCCTAGGGAGATTAGAGTATCGGTCGA | 2.59
CTGCCCTTCTGACCTCCCAGGGATACTGTGGCCTAGGGAGATTAGAGTATCGGTCGA | 2.99
CTTCCAAGGCTGCAAGCAAACCTGCCCTTTGCCTAGGGAGATTAGAGTATCGGTCGA | 4.57
TTATGTACTTAGTGTTTTATGTGTATTTACGCCTAGGGAGATTAGAGTATCGGTCGA | 2.09
ATAGCTGCCTGTGTGTTCTGCTATTCATTAGCCTAGGGAGATTAGAGTATCGGTCGA | 0.562
ATTATCTGCTTTTATGACCTTTGACTGCAGGCCTAGGGAGATTAGAGTATCGGTCGA | 7.32
TCACAGTGCCTCTGCAAGTTGGCCTTACTAGCCTAGGGAGATTAGAGTATCGGTCGA | -0.0691
GGAACCAAGAGCAGATTTGTTTGCTCTTTAGCCTAGGGAGATTAGAGTATCGGTCGA | 0.915
CTCCCCCACGACAGAATTGACTCTTCGTTTGCCTAGGGAGATTAGAGTATCGGTCGA | 2.63

Sequence | binding signal [log2 normalized intensity]
CCTGAGCCTGGACCTTGGAATGTCAAGATTGCCTAGGGAGATTAGAGTATCGGTCGA | 3.05
TGCTGGAGATGAGGCTCAGACCTGACCTTTGCCTAGGGAGATTAGAGTATCGGTCGA | 7.17
GAGGTGGGCCCAGGGTTCTCTGTGACCTTTGCCTAGGGAGATTAGAGTATCGGTCGA | 7.62
AGCCGTCTGGTAAATTTCTAACACTCCCCAGCCTAGGGAGATTAGAGTATCGGTCGA | 2.15
CTTCGCTGGAATGTCACAGGGATTACGATCGCCTAGGGAGATTAGAGTATCGGTCGA | 0.569
CCCTTTAGTGCCTGGATCTTGGAACAGGTCGCCTAGGGAGATTAGAGTATCGGTCGA | 1.97
TGTGTCAAAGGTCACTTAGTCCCTAAGTCTGCCTAGGGAGATTAGAGTATCGGTCGA | 5.26
AGATACTGAATCTCCCAGTGCTTTGATCTTGCCTAGGGAGATTAGAGTATCGGTCGA | 1.39
GGGGAAATGACCTTTGTCCAGCTGTGCCGAGCCTAGGGAGATTAGAGTATCGGTCGA | 7.01
GTTATCACAGGCTTGGAATGTTTCTGTATCGCCTAGGGAGATTAGAGTATCGGTCGA | 0.74
CCTTCCCTTTCATGTTGAACGTCTTCAGAAGCCTAGGGAGATTAGAGTATCGGTCGA | 1.35
AGATCTGGATATGCCTGGGGTTCCAGTTACGCCTAGGGAGATTAGAGTATCGGTCGA | 0.546
GTTGCCTGTGAGTCAGGTACCTGCTTCTGCGCCTAGGGAGATTAGAGTATCGGTCGA | 0.609
TAATTCTTCTTTGAAAGTTTGGTGGACTTTGCCTAGGGAGATTAGAGTATCGGTCGA | 6.91
CTGTACCCTATGCACCCCACAGTGCTGTTTGCCTAGGGAGATTAGAGTATCGGTCGA | 1.71
TACATTTTGCTCTGTTGTGTCAAAGGTCACGCCTAGGGAGATTAGAGTATCGGTCGA | 7
TGGGCCAAAGGTCATACCTGTCTAGGTGGAGCCTAGGGAGATTAGAGTATCGGTCGA | 4.74
ACCCATGTTTGCCCTTGATAAGAGCTGCTCGCCTAGGGAGATTAGAGTATCGGTCGA | 0.685
AGTTTCAACTTAACCCCAGTTTAGCAATTTGCCTAGGGAGATTAGAGTATCGGTCGA | 2.08
ATTCCAGTGTTTCAAAGGAGTGTCTTTCTCGCCTAGGGAGATTAGAGTATCGGTCGA | 1.51
TTTGTCAAATGCTTCCAAGAATTTAAGAGAGCCTAGGGAGATTAGAGTATCGGTCGA | -0.862
AGTGACCCTGTCTCTCAGTCTCTGTGGGAGGCCTAGGGAGATTAGAGTATCGGTCGA | 1.23
CTCTGTATTGTAAAAGAAAGTGAGCAGGCAGCCTAGGGAGATTAGAGTATCGGTCGA | -0.689
GAGCAGCACTTTTGGAGTTTGACCTGGAGCGCCTAGGGAGATTAGAGTATCGGTCGA | 6.24
ATGAAGCAAGAGTCCAAATTCCTAGCCCTCGCCTAGGGAGATTAGAGTATCGGTCGA | 2.14
AGCAATTCAAATTCTTTGCCATGACCTTTGGCCTAGGGAGATTAGAGTATCGGTCGA | 6.24
ACTCATTTCACATTGGTGCCCTTTGCCTTTGCCTAGGGAGATTAGAGTATCGGTCGA | 4.99
